Measurements as given in PubChem BioAssay AID1159580 (chemical genetic matrix, 2015).
“And” between values parts separate entries of the source, which are not always exact repeats. Equal entries are not always repeated. The campaign covered roughly 5,500 compounds. About 2,000 (36%) were called active. Not shown: some 18% with an inconclusive outcome. Cut-off read from the data, not from the text of the source: active = normalized growth mostly below about 0.91 (no sharp cut-off); inconclusive = no clear call, values can overlap the other calls; inactive = mostly above about 0.92. The list shows a part of the results.

Assay: chemical genetic growth profiling, strain panel (AID 1159580);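 note: tested at 20 µM; growth read once vehicle control cultures reached saturation at 30 °C; 1 = growth at the plate median or of vehicle wells; lower values mean less growth of the strain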
Conditions: growth OD

Measured: normalized growth

COc1ccc2[nH]cc(CCN)c2c1
inactive: S. cerevisiae deletion strains, locus YJR043C, strain POL32, stronger effect = lower value 1.02 | S. cerevisiae deletion strains, locus YJR075W, strain HOC1, stronger effect = lower value 0.995 and 0.984 | S. cerevisiae deletion strains, locus YKL009W, strain mrt4, stronger effect = lower value 0.94 | S. cerevisiae deletion strains, locus YKL068W, stronger effect = lower value 0.986 | S. cerevisiae deletion strains, locus YKL085W, strain MDH1 (second series), stronger effect = lower value 0.991 | S. cerevisiae deletion strains, locus YKL085W, strain MDH1, stronger effect = lower value 0.991 | S. cerevisiae deletion strains, locus YKL160W, strain elf1, stronger effect = lower value 1 | S. cerevisiae deletion strains, locus YKL190W, strain CNB1, stronger effect = lower value 0.996 | S. cerevisiae deletion strains, locus YKR001C, strain vps1, stronger effect = lower value 0.987 | S. cerevisiae deletion strains, locus YKR026C, strain gcn3, stronger effect = lower value 0.988 | S. cerevisiae deletion strains, locus YKR091W, strain srl3, stronger effect = lower value 0.996 | S. cerevisiae deletion strains, locus YLL001W, strain dnm1, stronger effect = lower value 1 | S. cerevisiae deletion strains, locus YLL026W, stronger effect = lower value 0.997 | S. cerevisiae deletion strains, locus YLL041C, strain sdh2, stronger effect = lower value 0.991 | S. cerevisiae deletion strains, locus YLR027C, strain aat2, stronger effect = lower value 1 | S. cerevisiae deletion strains, locus YLR039C, strain RIC1, stronger effect = lower value 1.03 | S. cerevisiae deletion strains, locus YLR058C, strain SHM2, stronger effect = lower value 0.97 | S. cerevisiae deletion strains, locus YLR102C, strain apc9, stronger effect = lower value 0.982 | S. cerevisiae deletion strains, locus YLR221C, strain rsa3, stronger effect = lower value 0.969 | S. cerevisiae deletion strains, locus YLR258W, strain gsy2, stronger effect = lower value 0.997 | S. cerevisiae deletion strains, locus YLR262C, strain YPT6 (second series), stronger effect = lower value 0.999 | S. cerevisiae deletion strains, locus YLR262C, strain YPT6, stronger effect = lower value 0.989 | S. cerevisiae deletion strains, locus YLR268W, strain sec22, stronger effect = lower value 1.06 | S. cerevisiae deletion strains, locus YLR320W, strain mms22, stronger effect = lower value 0.965 | S. cerevisiae deletion strains, locus YLR330W, strain CHS5, stronger effect = lower value 0.995 | S. cerevisiae deletion strains, locus YLR342W, strain FKS1 (second series), stronger effect = lower value 0.991 | S. cerevisiae deletion strains, locus YLR342W, strain FKS1, stronger effect = lower value 1.01 | S. cerevisiae deletion strains, locus YLR357W, strain rsc2, stronger effect = lower value 0.991 | S. cerevisiae deletion strains, locus YLR370C, strain arc18, stronger effect = lower value 0.994 | S. cerevisiae deletion strains, locus YLR371W, strain rom2, stronger effect = lower value 0.974 | S. cerevisiae deletion strains, locus YLR384C, strain iki3, stronger effect = lower value 0.999 | S. cerevisiae deletion strains, locus YLR418C, strain cdc73, stronger effect = lower value 0.978 | S. cerevisiae deletion strains, locus YML016C, strain PPZ1, stronger effect = lower value 0.984 | S. cerevisiae deletion strains, locus YML032C, strain rad52, stronger effect = lower value 1 | S. cerevisiae deletion strains, locus YML120C, strain ndi1, stronger effect = lower value 1.01 | S. cerevisiae deletion strains, locus YML124C, strain tub3, stronger effect = lower value 0.984 | S. cerevisiae deletion strains, locus YMR058W, strain fet3, stronger effect = lower value 0.988 | S. cerevisiae deletion strains, locus YMR078C, strain ctf18, stronger effect = lower value 0.99 | S. cerevisiae deletion strains, locus YMR125W, strain sto1, stronger effect = lower value 0.992 | S. cerevisiae deletion strains, locus YMR129W, stronger effect = lower value 0.981 | S. cerevisiae deletion strains, locus YMR205C, strain PFK2, stronger effect = lower value 1.02 | S. cerevisiae deletion strains, locus YMR223W, strain ubp8, stronger effect = lower value 0.957 | S. cerevisiae deletion strains, locus YMR231W, strain pep5, stronger effect = lower value 0.994 | S. cerevisiae deletion strains, locus YMR263W, strain SAP30, stronger effect = lower value 0.981 and 0.985 | S. cerevisiae deletion strains, locus YMR307W, strain GAS1, stronger effect = lower value 0.947 | S. cerevisiae deletion strains, locus YNL067W, strain RPL9B, stronger effect = lower value 1.01 | S. cerevisiae deletion strains, locus YNL071W, strain lat1, stronger effect = lower value 1.01 | S. cerevisiae deletion strains, locus YNL128W, strain TEP1, stronger effect = lower value 0.975 | S. cerevisiae deletion strains, locus YNL153C, strain GIM3, stronger effect = lower value 1 | S. cerevisiae deletion strains, locus YNL175C, strain NOP13, stronger effect = lower value 1 | S. cerevisiae deletion strains, locus YNL197C, strain WHI3, stronger effect = lower value 0.99 | S. cerevisiae deletion strains, locus YNL209W, strain ssb2, stronger effect = lower value 1.01 | S. cerevisiae deletion strains, locus YNL224C, strain SQS1, stronger effect = lower value 0.982 | S. cerevisiae deletion strains, locus YNL233W, strain BNI4, stronger effect = lower value 1 | S. cerevisiae deletion strains, locus YNL248C, strain rpa49, stronger effect = lower value 0.972 | S. cerevisiae deletion strains, locus YNL250W, strain rad50, stronger effect = lower value 0.963 | S. cerevisiae deletion strains, locus YNL271C, strain bni1, stronger effect = lower value 0.996 | S. cerevisiae deletion strains, locus YNL298W, strain CLA4, stronger effect = lower value 0.971 | S. cerevisiae deletion strains, locus YNL307C, strain MCK1, stronger effect = lower value 0.989 | S. cerevisiae deletion strains, locus YNL322C, strain KRE1 (second series), stronger effect = lower value 1 | S. cerevisiae deletion strains, locus YNL322C, strain KRE1, stronger effect = lower value 0.991 and 0.992 | S. cerevisiae deletion strains, locus YNR049C, strain mso1, stronger effect = lower value 0.984 | S. cerevisiae deletion strains, locus YNR052C, strain pop2, stronger effect = lower value 0.976 | S. cerevisiae deletion strains, locus YOL006C, strain TOP1, stronger effect = lower value 1.03 | S. cerevisiae deletion strains, locus YOL012C, strain htz1 0.627 | S. cerevisiae deletion strains, locus YOL147C, strain pex11, stronger effect = lower value 0.987 | S. cerevisiae deletion strains, locus YOR001W, strain rrp6, stronger effect = lower value 0.931 | S. cerevisiae deletion strains, locus YOR061W, strain CKA2, stronger effect = lower value 0.965 | S. cerevisiae deletion strains, locus YOR069W, strain VPS5, stronger effect = lower value 0.983 | S. cerevisiae deletion strains, locus YOR070C, strain gyp1, stronger effect = lower value 0.979 | S. cerevisiae deletion strains, locus YOR080W, strain dia2, stronger effect = lower value 0.991 | S. cerevisiae deletion strains, locus YOR083W, strain WHI5 (second series), stronger effect = lower value 0.99 | S. cerevisiae deletion strains, locus YOR083W, strain WHI5, stronger effect = lower value 1.02 | S. cerevisiae deletion strains, locus YOR106W, strain vam3, stronger effect = lower value 1.02 | S. cerevisiae deletion strains, locus YOR136W, strain idh2, stronger effect = lower value 0.998 | S. cerevisiae deletion strains, locus YOR144C, strain elg1, stronger effect = lower value 0.985 | S. cerevisiae deletion strains, locus YOR184W, strain ser1, stronger effect = lower value 1.01 | S. cerevisiae deletion strains, locus YOR265W, strain rbl2, stronger effect = lower value 0.991 | S. cerevisiae deletion strains, locus YOR270C, strain vph1, stronger effect = lower value 0.957 | S. cerevisiae deletion strains, locus YOR290C, strain snf2, stronger effect = lower value 1.01 | S. cerevisiae deletion strains, locus YOR316C, strain cot1, stronger effect = lower value 0.994 | S. cerevisiae deletion strains, locus YPL051W, strain arl3, stronger effect = lower value 1.01 | S. cerevisiae deletion strains, locus YPL055C, strain LGE1, stronger effect = lower value 0.977 | S. cerevisiae deletion strains, locus YPL078C, strain atp4, stronger effect = lower value 1.02 | S. cerevisiae deletion strains, locus YPL106C, strain sse1, stronger effect = lower value 1.01 | S. cerevisiae deletion strains, locus YPL240C, strain hsp82, stronger effect = lower value 0.995 | S. cerevisiae deletion strains, locus YPL241C, strain CIN2, stronger effect = lower value 0.994 and 1.01 | S. cerevisiae deletion strains, locus YPR119W, strain clb2, stronger effect = lower value 0.989 | S. cerevisiae deletion strains, locus YPR141C, strain kar3, stronger effect = lower value 0.976 | S. cerevisiae deletion strains, locus YPR163C, strain tif3, stronger effect = lower value 0.995 | S. cerevisiae deletion strains, locus YPR167C, strain met16, stronger effect = lower value 0.989 | S. cerevisiae deletion strains, strain wtn01, stronger effect = lower value 1.02 | S. cerevisiae strains, strain wild type, stronger effect = lower value 0.984
